Measured values from PubChem BioAssay AID485313 (National Center for Advancing Translational Sciences (NCATS), 2010).
Hit rate of the full screen: of about 320,000 compounds, about 7,600 (2.4%) were called active. About 3% were inconclusive and are not listed. Calls follow the shape of the dose curve; as a rule, active = well fitted activation curve with a large enough effect; inconclusive = small, poorly fitted or top-dose-only effect; inactive = no such curve, though single readings can be large or run the other way. Shown is part of a subset that was picked to be rich in actives. Entries that show only a call come without a potency.

test: qHTS Assay for NPC1 Promoter Activators; conditions: Huh7 NPC1 promoter luciferase reporter, 24 h; series mostly up to 9.22 µM; also: nearly all actives have a fitted effect of over 60% in size;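 as to activation: reporter is driven by a mutant NPC1 promoter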
Outline: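 Compounds in DMSO were transferred onto Huh7 NPC1-luciferase reporter cells pre-incubated 2 h; after 24 h at 37 °C, Amplite reagent was dispensed and luminescence recorded 10 min later.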
Potency is read from the fitted curve at half-maximal effect.

Compound	Potency
C1=C(CCNc2ncnc3c2cnn3-c2ccccc2)CCCC1	1780 nM (active)
CC(NC(=O)CN(C)S(=O)(=O)c1ccc(F)cc1)C1CC2CCC1C2 (configuration not stated)	inactive
CC(C)c1ccc(NC(=O)COC(=O)c2ccc(CN3CCCC3=O)cc2)cc1	inactive
Cc1ccc(C(=O)Nc2ccc(NC(=O)c3cccs3)cc2)c(C)c1	inactive
O=C(CCS(=O)(=O)Cc1ccccc1)Nc1ccc2c(c1)OCCO2	inactive
COc1cc2ccccc2cc1C(=O)Nc1nc(C)c(C(C)=O)s1	3980 nM (active)
COc1ccc(N2C(=O)c3ccccc3NC2c2ccc(OC)c(CN3CCOCC3)c2)cc1 (configuration not stated)	2820 nM (active)
CC(=O)c1cc(C#N)c(N2CC(C)OC(C)C2)nc1C (configuration not stated)	inactive
CCCCCCCCCCOC(=O)C[N+](C)(C)CC1CCCCC1O (configuration not stated)	inactive
CCOC(=O)c1ccc(N/C(=N/S(=O)(=O)c2ccccc2)c2ccccc2)cc1	inactive
Cc1ccc(Nc2nnc(SC(C)C(=O)NC3CC3)s2)cc1 (configuration not stated)	inactive
CC(C)N(Cc1nnc(-c2ccccc2Br)o1)C(=O)c1cc(Cl)nc2ccccc12	inactive
Cc1ccc(-c2noc(CSc3nnc(-c4ccncc4)n3-c3ccc(F)cc3)n2)cc1	inactive
c1ccc(-c2cc(-c3ccccc3)[nH]n2)cc1	inactive
COc1ccc(N2C(=O)CCC(C(=O)Nc3ccccn3)C2c2ccc(OC)c(OC)c2)cc1 (configuration not stated)	inactive
CC(=O)NS(=O)(=O)c1ccc(NC(=O)C2C3C=CC(C3)C2C(=O)O)cc1 (configuration not stated)	inactive
O=C(CCC(=O)c1ccccc1)NCc1cccc(C(F)(F)F)c1	inactive
Cc1ccc(C(=O)Nc2ccc(C)c(S(=O)(=O)N(C)C)c2)s1	2820 nM (active)
O=C(NCC(=O)N1CCCCCCC1)c1ccccc1Cl	inactive
Cc1noc(C)c1S(=O)(=O)Nc1ccc(C(=O)N2CCN(c3ccc(F)cc3)CC2)cc1	inactive
Cc1ncc(CC(=O)n2cc(C(=O)c3cc(Cl)ccc3O)cn2)s1	inactive
COc1ccccc1CNC(=O)COC(=O)CNS(=O)(=O)c1ccc(NC(C)=O)cc1	inactive
O=C(COc1ccccc1O)NC1CCCC1	inactive

Compound	Potency
Cn1c(S(=O)(=O)O)nc2ccccc21	inactive
CC(C)(C)OC(=O)N/N=C/c1ccc(C(=O)O)cc1	inactive
COc1ccccc1C(=O)Nc1ccc(OCC(=O)N2CCCCC2)cc1	inactive
COCCn1c(C)cc(C(=O)COC(=O)CNC(=O)c2ccco2)c1C	inactive
CCCCN(C(=O)C(CCSC)N1C(=O)c2ccccc2C1=O)c1c(N)n(CCC)c(=O)[nH]c1=O (configuration not stated)	inactive
CC(Sc1nnc(C2CC2)n1C1CC1)C(=O)Nc1ccc(C(N)=O)cc1 (configuration not stated)	inactive
C=CCC(NC(=O)Cc1ccccc1)C(=O)NCCC (configuration not stated)	inactive
CC(=O)Nc1ccc(NC(=O)CSc2nnc(C3CC3)n2-c2ccccc2)cc1	inactive
CCn1nc(C(=O)Nc2ccc(N3CCOCC3)cc2)c2ccccc2c1=O	inactive
CN1CCN(S(=O)(=O)c2cccc(C(=O)Nc3sccc3C#N)c2)CC1	inactive
CCOc1ccc(OCc2cccc(C(=O)N(CC)CC)c2)cc1	251 nM (active)
O=C(Nc1ccc(F)cc1)c1cc2c(s1)CCCC2	2240 nM (active)
Cc1cccc(-c2oc3ccc(-c4ccc5c(c4)OCO5)cc3c2C#Cc2cncn2C)c1	inactive
CN(CC(=O)Nc1c(Cl)cccc1Cl)C(=O)CC1OC(=O)c2ccccc21 (configuration not stated)	inactive
COc1ccc(OCc2cccc(C(=O)N3CCCC3)c2)cc1	447 nM (active)
O=C(Nc1cccc2ccccc12)c1onc2c1CCCC2	inactive
CN(C)/C=C(\C#N)C(=O)c1cccnc1Oc1ccc(F)cc1F	inactive
CCN(CC)S(=O)(=O)c1ccc(N2CCOCC2)c(NC(=O)C(C)Oc2ccc(F)cc2)c1 (configuration not stated)	inactive
Cn1c(=O)c(C(=O)Nc2ncccn2)c(O)c2ccccc21	2820 nM (active)
CCOc1ccc(N/C=C/C(=O)c2cc(OC)c(OC)c(OC)c2)cc1	inactive
CCC(=O)N(CCc1ccccc1)Cc1cc2cc(C)ccc2[nH]c1=O	inactive
COc1cc(OC)cc(C(=O)NNC(=O)CCOc2ccccc2OC)c1	inactive
C/C(=N\NC(=O)OC(C)(C)C)c1ccc[nH]1	2820 nM (active)

Compound	Potency
O=C(CSc1nnc2ccccn12)c1ccccc1	3550 nM (active)
CCCCc1ccc(NC(=S)NCCCN2CCOCC2)cc1	inactive
CCOC(=O)c1ccc(NC(=O)Cc2cccs2)cc1	3550 nM (active)
Cn1c(NC(=O)c2ccccc2)nc2ccccc21	2820 nM (active)
CC(=O)c1sc(N/N=C/c2ccc(C(C)C)cc2)nc1C	1000 nM (active)
O=C(COC(=O)c1cc(S(=O)(=O)N2CCOCC2)ccc1Cl)NCCc1ccccc1	inactive
Cc1ccc(-n2nc3ccc(NC(=O)/C=C/c4ccco4)cc3n2)cc1C	inactive
Cc1ccc2[nH]cc(CCCN3C(=O)c4ccccc4C3=O)c2c1	inactive
CC(=O)Nc1cccc(Nc2nc(-c3cccs3)nc3ccccc23)c1	inactive
CCOC(=O)c1cc(-c2ccccc2C)n(Cc2cc(C)no2)n1	inactive
COc1ccc(/C=N/NC(=O)Nc2ccc3nsnc3c2)c(OC)c1	inactive
CC1(C)CN(c2ccc(-c3ccnc4ncnn34)cc2)C1=O	inactive
Cc1ccccc1Nc1nc(N)nc(CSc2nnc3ccccn23)n1	inactive
Cc1cc(C(=O)COC(=O)CCCN2C(=O)c3ccccc3C2=O)c(C)n1C	inactive
O=C(Nc1ccc(Cl)cc1)c1ccsn1	3160 nM (active)
CCN(CC(=O)Nc1ccccc1OC)C(=O)CC1CC2CCC1C2 (configuration not stated)	inactive
CCS(=O)(=O)n1nc(-c2ccccc2)nc1SCc1ccccc1	3550 nM (active)
CCOc1cc(/C=C/C(=O)OCC(=O)NCCN2C(=O)CSC2=O)ccc1OCC(C)C	inactive
COc1ccc(CNC(=O)c2ccc(Br)s2)cc1OC	inactive
COc1ccc2nc(NC(=O)[C@@H]3CCCN3C(=O)c3cccs3)sc2c1	inactive
Cc1ccc(F)cc1NC(=O)CSCc1c(C)noc1C	inactive
